Rows were chosen to be rich in hits. Some 4.1% of all compounds tested hit in one or more screens of this group.
hgDAF-12 ag: H. glycines DAF-12 receptor agonists, primary screen, cell-based, luminescence, HEK293, GAL4 fusion, UAS-luciferase. Nuclear hormone receptor DAF-12 (Heterodera glycines), GAL4 fusion. activation, % at 6.8 µM. HEK293 GAL4-hgDAF12 UAS-luciferase reporter, agonist luminescence; normalized to butyrate control. 370,000 compounds, 1.8% hits. AID 687014, 2013;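 active = activation above a cutoff set at the mean of all screened compounds plus 3 SD, cut at about 10% in these data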
DAX1 inh-1: DAX1 (NR0B1) inhibitors, primary screen, cell-based, HEK293, Gal4-DAX1, luciferase luminescence; HEK293 Gal4-DAX1 luciferase reporter; 340,000 compounds, 0.99% hits; inhibition, % at 6.75 µM;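 active = inhibition above the mean over all tested compounds plus 3 SD, cut at about 4.2% in these data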;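 note: inhibition shows as a rise in luminescence from relieved DAX1 repression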
hcDAF12 agonist: H. contortus DAF-12 nuclear receptor activators, primary screen, cell-based, luminescence, HEK293, lit1-tk-luc reporter; HEK293 hcDAF-12 lit1-tk-luc reporter; 0% DMSO, 100% Δ7-dafachronic acid; activation, % at 6.8 µM; 370,000 compounds, 1.4% hits; AID 652067, 2013;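 active = activation above the mean of all tested compounds plus 3 SD, cut at about 5.5% in these data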
DAX1 inh-2: DAX1 (NR0B1) inhibitors on StAR promoter, primary screen, cell-based, luminescence, SF-1 (NR5A1), full-length DAX-1; inhibition, % at 6.8 µM; HEK293T StAR-luciferase reporter, SF-1/DAX-1 repression relief; AID 652010, 2013; 370,000 compounds, 1.1% hits;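 active = inhibition above the mean over all tested compounds plus 3 SD, cut at about 3.6% in these data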;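 note: higher inhibition means more luminescence from relief of DAX-1 repression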
ssDAF-12 act: S. stercoralis DAF-12 nuclear receptor activators, primary screen, cell-based, luminescence, HEK293, GRIP1 co-expression, lit1-tk-luc; Nuclear hormone receptor DAF-12 (Strongyloides stercoralis); HEK293 ssDAF-12/GRIP1 lit1-tk-luc reporter; % of 3 µM dafachronic acid response; activation, % at 6.8 µM; 370,000 compounds, 1% hits; AID 652126, 2013;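 active = activation above the mean over all tested compounds plus 3 SD, cut at about 0.9% in these data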
LXR ag: LXR agonists, Gal4 luciferase reporter, confirmation, counter-screen for hcDAF-12 agonist project, cell-based, luminescence, HEK293, H. contortus campaign; HEK293 Gal4-LXR tk-luc reporter, 24 h; normalized: DMSO 0%, positive control 100%; 3,400 tested, under 10 active; activation, % at 6.8 µM; shares compounds with hcDAF12 agonist;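 active = mean percent activation of the reporter above a cutoff set as the average over tested compounds plus their standard deviation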
Target sequence (P55055 whole entry, looked up, the tested form may be a part): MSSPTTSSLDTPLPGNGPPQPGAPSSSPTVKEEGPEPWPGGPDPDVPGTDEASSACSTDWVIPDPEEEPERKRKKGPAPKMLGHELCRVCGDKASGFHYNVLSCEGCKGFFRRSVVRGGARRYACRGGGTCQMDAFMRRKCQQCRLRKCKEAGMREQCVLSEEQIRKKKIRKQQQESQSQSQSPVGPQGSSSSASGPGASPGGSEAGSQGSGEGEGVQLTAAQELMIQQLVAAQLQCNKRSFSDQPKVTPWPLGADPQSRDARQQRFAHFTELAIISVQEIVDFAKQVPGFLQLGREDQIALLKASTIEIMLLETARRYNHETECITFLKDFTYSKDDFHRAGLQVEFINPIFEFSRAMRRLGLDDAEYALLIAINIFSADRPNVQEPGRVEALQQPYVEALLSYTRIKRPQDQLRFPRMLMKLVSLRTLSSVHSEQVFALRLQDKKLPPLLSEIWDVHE
hcDAF12 ag: H. contortus DAF-12 receptor agonists, confirmation, cell-based, luminescence, HEK293, lit1-tk-luc, triplicate. shares compounds with hcDAF12 agonist. HEK293 hcDAF-12 lit1-tk-luc reporter; % of Δ7-dafachronic acid response. activation, % at 6.8 µM. 3,400 compounds, 61% hits;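 active = mean activation across triplicate tests above the threshold derived from the earlier primary screen, cut at about 5.5% in these data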
hgDAF12 conf: H. glycines DAF-12 receptor agonists, confirmation, cell-based, luminescence, HEK293, GAL4-LBD fusion; shares compounds with hgDAF-12 ag; HEK293 GAL4-hgDAF12 luciferase reporter, agonist mode; percent of butyrate response; activation, % at 6.8 µM; 3,300 compounds, 80% hits;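 active = mean activation over triplicate wells above the hit cutoff derived from the earlier primary screen, cut at about 11% in these data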
LXR ag 2: LXR agonists, Gal4 luciferase reporter, confirmation, counter-screen for hgDAF-12 agonist project, cell-based, luminescence, HEK293, H. glycines campaign; shares compounds with hgDAF-12 ag; 24 h; activation, % at 6.8 µM; 3,300 tested, under 10 active;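 active = mean activation of the triplicate above a set limit carried over from the primary screen, none filed active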
Each line names hits and unclear results; the compound was inactive in the other large screens (follow-up assays come after a bar, where shown).

Cn1c(N)c(C(=O)CCc2ccccc2)c(=O)n(C)c1=O	hgDAF-12 ag 21, hcDAF12 agonist 10, DAX1 inh-2 4.5 (no result: DAX1 inh-1) | LXR ag inactive | hcDAF12 ag 6.8 | hgDAF12 conf inactive | LXR ag 2 inactive
CCN(CC)CCCNc1ccc(-c2nnc(-c3ccc(OCC(C)C)cc3)o2)cn1	none
CCOc1cc(C2NN=C(c3ccc(C)cc3)S2)ccc1O (configuration not stated)	hgDAF-12 ag 14 | hgDAF12 conf 16 | LXR ag 2 inactive
COc1ccc(OC)c(S(=O)(=O)N2CCCC(C(=O)N3CCN(Cc4ccccc4)CC3)C2)c1 (configuration not stated)	none (no result: DAX1 inh-1)
O=C(Nc1ncc(Cc2ccccc2)s1)c1cccs1	hgDAF-12 ag 15.0, hcDAF12 agonist 8.4 | LXR ag inactive | hcDAF12 ag 8.0 | hgDAF12 conf 20.0 | LXR ag 2 inactive
Cc1nc2sc(C(=O)NCc3nccs3)c(N)c2c(C)c1Cl	none (no result: DAX1 inh-1)
COC(=O)c1ccccc1NC(=O)c1c(Br)cnn1C	none
Nc1nn(-c2ccccc2)c(N)c1N=Nc1ccccc1	hgDAF-12 ag 21.5, hcDAF12 agonist 9.0 | LXR ag inactive | hcDAF12 ag inactive | hgDAF12 conf 29.2 | LXR ag 2 inactive
CC(C)[C@H](NC(=O)c1ccccc1Cl)C(=O)OCc1cc(=O)n2cc(Br)ccc2n1	none
N/C(=N\OC(=O)c1ccccc1Cl)c1cccnc1	hgDAF-12 ag 14.7, hcDAF12 agonist 9.7, ssDAF-12 act 1.9 | LXR ag inactive | hcDAF12 ag 6.4 | hgDAF12 conf 14.4 | LXR ag 2 inactive
Nc1nc(Nc2ccccc2F)sc1C(=O)c1ccccc1	hgDAF-12 ag 19 | hgDAF12 conf 19 | LXR ag 2 inactive
CC(C)CCC(CC(C)O)C(=O)NNC(=S)Nc1ccccc1 (configuration not stated)	none
O=C(N/N=C/c1cccnc1)c1ccc(NC(=O)c2ccccc2Cl)cc1	none
Cc1cccc(OCc2cc(-c3ccccc3)no2)c1C	none
Cc1ccc(NC(=O)c2ccc3[nH]c(=O)c(=O)[nH]c3c2)nc1	none
Cc1ccc(N/C=C/C(=O)c2ccccc2)cc1Br	hgDAF-12 ag 19, hcDAF12 agonist 16, DAX1 inh-2 3.8, ssDAF-12 act 3.4 | LXR ag inactive | hcDAF12 ag 16 | hgDAF12 conf 25 | LXR ag 2 inactive
CC(C)NC(=O)C1C(c2ccccc2)=Nc2ccccc2N1C(=O)c1cc(Cl)cc(Cl)c1 (configuration not stated)	none (no result: DAX1 inh-1)
Cc1ccc(SCn2nnc3ccccc3c2=O)c(C)c1	hgDAF-12 ag 14.4 | hgDAF12 conf 11.5 | LXR ag 2 inactive
Cc1c(C(=O)O/N=C(\N)c2ccccn2)cccc1[N+](=O)[O-]	hgDAF-12 ag 17.2, hcDAF12 agonist 15.8, ssDAF-12 act 3.0 | LXR ag inactive | hcDAF12 ag 10.4 | hgDAF12 conf 19.9 | LXR ag 2 inactive
NC(=O)c1c(N)[nH]c(C(=O)c2ccccc2)c1-c1ccc(Br)cc1	none (no result: DAX1 inh-1)
COc1ccc(-c2cc(=O)c3ccccc3o2)cc1	hgDAF-12 ag 19.9, DAX1 inh-1 8.4, hcDAF12 agonist 9.0 | LXR ag inactive | hcDAF12 ag 8.2 | hgDAF12 conf 14.8 | LXR ag 2 inactive
CN1N=C(C(=O)N2CCc3c([nH]c4ccccc34)C2c2c(F)cccc2Cl)CCC1=O (configuration not stated)	hgDAF-12 ag 15, DAX1 inh-1 5.3, hcDAF12 agonist 6.7 | LXR ag inactive | hcDAF12 ag 6.7 | hgDAF12 conf inactive | LXR ag 2 inactive
CC1=NC(=O)C(N=Nc2cccc(C(=O)O)c2)N1c1ccccc1 (configuration not stated)	hgDAF-12 ag 15.9, hcDAF12 agonist 10.4, ssDAF-12 act 1.5 | LXR ag inactive | hcDAF12 ag 12.9 | hgDAF12 conf 16.0 | LXR ag 2 inactive
Cc1cc2ncc(-c3ccccc3)nc2cc1C	hgDAF-12 ag 19, DAX1 inh-1 5.0, hcDAF12 agonist 14, ssDAF-12 act 1.7 | LXR ag inactive | hcDAF12 ag 11 | hgDAF12 conf 23 | LXR ag 2 inactive
N/C(=N\OC(=O)c1ccc(Cl)cc1)c1[nH]ncc1Br	hgDAF-12 ag 19.1, hcDAF12 agonist 11.8 | LXR ag inactive | hcDAF12 ag 7.3 | hgDAF12 conf 20.6 | LXR ag 2 inactive
N/C(=N\OC(=O)c1cccc2ccccc12)c1ccccn1	hgDAF-12 ag 14.4, hcDAF12 agonist 15.2, ssDAF-12 act 3.5 | LXR ag inactive | hcDAF12 ag 13.8 | hgDAF12 conf 10.6 | LXR ag 2 inactive
CC(C)c1ccc(OCc2nc(-c3ccccn3)no2)c(Br)c1	hgDAF-12 ag 14.8, hcDAF12 agonist 7.6, DAX1 inh-2 4.1, ssDAF-12 act 0.9 | LXR ag inactive | hcDAF12 ag 7.0 | hgDAF12 conf 15.7 | LXR ag 2 inactive
O=C1/C(=C\c2cccs2)Sc2ccc3ccccc3c21	hgDAF-12 ag 15.5, DAX1 inh-1 5.2, hcDAF12 agonist 21.8, DAX1 inh-2 4.0, ssDAF-12 act 6.4 | LXR ag inactive | hcDAF12 ag 18.8 | hgDAF12 conf 30.6 | LXR ag 2 inactive
COc1cccc(NC(=O)Cn2c3ccccc3c3nc4n(c(=O)c32)CCCS4)c1	none
COc1ccc(-n2cc3ccc([N+](=O)[O-])cc3n2)cc1	hgDAF-12 ag 21.0, hcDAF12 agonist 6.7 | LXR ag inactive | hcDAF12 ag 7.1 | hgDAF12 conf 18.7 | LXR ag 2 inactive
CN(C)/C=N/C1=C(C#N)C(c2cccs2)c2ccc3ccccc3c2O1 (configuration not stated)	hgDAF-12 ag 23.8, hcDAF12 agonist 9.4, ssDAF-12 act 1.0 | LXR ag inactive | hcDAF12 ag 8.5 | hgDAF12 conf 13.6 | LXR ag 2 inactive
O=C1CC(c2ccccc2)Sc2ccccc2N1 (configuration not stated)	none
CCOC(=O)C1(C)CCCN(C(=O)c2ccccc2C(F)(F)F)C1 (configuration not stated)	none (no result: DAX1 inh-1)
CCc1nnc(NC(=O)CSc2ccc(-c3nc4ccc(C)cc4[nH]3)cn2)s1	hgDAF-12 ag 16.9, hcDAF12 agonist 7.3, DAX1 inh-2 4.4 | LXR ag inactive | hcDAF12 ag 7.8 | hgDAF12 conf 17.7 | LXR ag 2 inactive
CCC(C)CNC(=O)CSc1nnc(-c2cccnc2)n1C1CCCCC1 (configuration not stated)	none (no result: DAX1 inh-1)
O=C(Nc1cc(F)c(Br)cc1F)c1ccc(Cl)cc1	none
COc1ccc(-c2cc(C(=O)OCC(=O)NC3CC3)c3ccccc3n2)cc1	none

Source: PubChem BioAssay
